# Laboratory results taken from PubChem BioAssay AID1159580 (chemical genetic matrix, 2015).
# “And” between values parts separate entries of the source, which are not always exact repeats. Equal entries are not always repeated. Among all 5,500 compounds or so, about 2,000 (36%) were called active. Roughly 18% stayed inconclusive and do not appear here. Some of the results follow. Unmarked numbers belong to inactive results. No stated cut-off is given here; in the data, active means normalized growth mostly below about 0.91 (no sharp cut-off); inconclusive means no clear call, values can overlap the other calls; inactive means mostly above about 0.92.
# Assay: chemical genetic growth profiling, strain panel (AID 1159580);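 further: tested at 20 µM; growth read once vehicle control cultures reached saturation at 30 °C; 1 = growth at the plate median or of vehicle wells; lower values mean less growth of the strain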
# Conditions: S. cerevisiae deletion strains, growth OD
smiles,measurement,setting,value
CC1=C2CCC3C(CC[C@]4(C)C(=O)CCC34)[C@@]2(C)CCC1=O (some centres not stated),normalized growth,"locus YAL013W, strain DEP1, active compounds read low",0.961
same,normalized growth,"locus YAL021C, strain ccr4, active compounds read low",0.899 (active)
same,normalized growth,"locus YAL026C, strain drs2, active compounds read low",0.978
same,normalized growth,"locus YAL030W, strain snc1, active compounds read low",0.993
same,normalized growth,"locus YBL061C, strain skt5, active compounds read low",0.997
same,normalized growth,"locus YBR009C, strain hhf1, active compounds read low",0.956
same,normalized growth,"locus YBR021W, strain FUR4, active compounds read low",0.798 (active)
same,normalized growth,"locus YBR023C, strain chs3, active compounds read low",0.977
same,normalized growth,"locus YBR171W, strain sec66, active compounds read low",0.977
same,normalized growth,"locus YBR229C, strain ROT2, active compounds read low",0.981
same,normalized growth,"locus YBR231C, strain swc5, active compounds read low",1.04
same,normalized growth,"locus YBR279W, strain paf1, active compounds read low",0.972
same,normalized growth,"locus YCL011C, strain gbp2, active compounds read low",0.968
same,normalized growth,"locus YCL016C, strain dcc1, active compounds read low",0.947
same,normalized growth,"locus YCL029C, strain bik1, active compounds read low",0.969
same,normalized growth,"locus YCL061C, strain MRC1, active compounds read low",0.967
same,normalized growth,"locus YCL069W, strain vba3, active compounds read low",0.983
same,normalized growth,"locus YCR088W, strain abp1, active compounds read low",1.01
same,normalized growth,"locus YDL005C, strain med2, active compounds read low",0.993
same,normalized growth,"locus YDL035C, strain GPR1, active compounds read low",0.922
same,normalized growth,"locus YDL040C, strain nat1, active compounds read low",0.999
same,normalized growth,"locus YDL074C, strain BRE1, active compounds read low",0.915
same,normalized growth,"locus YDL101C, strain DUN1, active compounds read low",0.986
same,normalized growth,"locus YDL134C, strain PPH21, active compounds read low",0.981
same,normalized growth,"locus YDL185W, strain tfp1, active compounds read low",0.962
same,normalized growth,"locus YDL192W, strain arf1, active compounds read low",0.916 (active)
same,normalized growth,"locus YDR001C, strain nth1, active compounds read low",0.997
same,normalized growth,"locus YDR069C, strain doa4, active compounds read low",1
same,normalized growth,"locus YDR101C, strain arx1, active compounds read low",0.982
same,normalized growth,"locus YDR137W, strain rgp1, active compounds read low",0.693 (active)
same,normalized growth,"locus YDR150W, strain NUM1, active compounds read low",0.986
same,normalized growth,"locus YDR159W, strain sac3, active compounds read low",0.998
same,normalized growth,"locus YDR162C, strain NBP2, active compounds read low",0.842
same,normalized growth,"locus YDR195W, strain ref2",1.15 [resistant] (active)
same,normalized growth,"locus YDR297W, strain sur2, active compounds read low",0.995
same,normalized growth,"locus YDR318W, strain mcm21, active compounds read low",0.941
same,normalized growth,"locus YDR334W, strain swr1, active compounds read low",1.01
same,normalized growth,"locus YDR335W, strain msn5, active compounds read low",0.961
same,normalized growth,"locus YDR388W, active compounds read low",0.946
same,normalized growth,"locus YDR392W, strain spt3, active compounds read low",0.565 (active)
same,normalized growth,"locus YDR502C, strain sam2, active compounds read low",0.895 (active)
same,normalized growth,"locus YEL003W, strain gim4, active compounds read low",0.971
same,normalized growth,"locus YEL037C, strain rad23, active compounds read low",0.985
same,normalized growth,"locus YEL061C, strain CIN8 (second series), active compounds read low",0.992
same,normalized growth,"locus YEL061C, strain CIN8, active compounds read low",0.967
same,normalized growth,"locus YER015W, strain faa2, active compounds read low",0.964
same,normalized growth,"locus YER016W, strain bim1, active compounds read low",0.991
same,normalized growth,"locus YER110C, active compounds read low",0.957
same,normalized growth,"locus YER111C, strain swi4, active compounds read low",0.989
same,normalized growth,"locus YER155C, strain BEM2 (second series), active compounds read low",0.904
same,normalized growth,"locus YER155C, strain BEM2, active compounds read low",0.997
same,normalized growth,"locus YER167W, strain BCK2, active compounds read low",0.931
same,normalized growth,"locus YFR010W, strain ubp6, active compounds read low",1.02
same,normalized growth,"locus YGL078C, strain dbp3, active compounds read low",0.947
same,normalized growth,"locus YGL086W, strain mad1, active compounds read low",0.936
same,normalized growth,"locus YGL167C, strain pmr1, active compounds read low",0.963
same,normalized growth,"locus YGL173C, strain kem1, active compounds read low",1
same,normalized growth,"locus YGL227W, strain vid30, active compounds read low",1.01
same,normalized growth,"locus YGL240W, strain doc1, active compounds read low",0.941
same,normalized growth,"locus YGL248W, strain PDE1, active compounds read low",0.981
same,normalized growth,"locus YGL253W, strain hxk2, active compounds read low",0.979
same,normalized growth,"locus YGR078C, strain PAC10, active compounds read low",0.959
same,normalized growth,"locus YGR135W, strain pre9, active compounds read low",0.902
same,normalized growth,"locus YGR229C, strain SMI1, active compounds read low",0.962
same,normalized growth,"locus YGR252W, strain gcn5, active compounds read low",0.836
same,normalized growth,"locus YHR013C, strain ard1, active compounds read low",0.943
same,normalized growth,"locus YHR027C, strain rpn1, active compounds read low",0.995
same,normalized growth,"locus YHR030C, strain SLT2, active compounds read low",0.975 and 0.95
same,normalized growth,"locus YHR079C, strain IRE1 (second series), active compounds read low",0.986
same,normalized growth,"locus YHR079C, strain IRE1, active compounds read low",0.941
same,normalized growth,"locus YHR094C, strain hxt1, active compounds read low",0.984
same,normalized growth,"locus YHR129C, strain ARP1, active compounds read low",0.991
same,normalized growth,"locus YHR142W, strain chs7, active compounds read low",0.92
same,normalized growth,"locus YHR200W, strain rpn10, active compounds read low",0.955
same,normalized growth,"locus YIL066C, strain RNR3, active compounds read low",0.937
same,normalized growth,"locus YIL073C, strain SPO22, active compounds read low",0.861
same,normalized growth,"locus YIL125W, strain kgd1, active compounds read low",0.971
same,normalized growth,"locus YIR030C, strain dcg1, active compounds read low",0.971
same,normalized growth,"locus YJL092W, strain hpr5, active compounds read low",0.992
same,normalized growth,"locus YJL095W, strain BCK1 (second series), active compounds read low",0.992
same,normalized growth,"locus YJL095W, strain BCK1, active compounds read low",0.889 and 0.943
same,normalized growth,"locus YJL115W, strain asf1, active compounds read low",0.985
same,normalized growth,"locus YJL129C, strain trk1, active compounds read low",0.93
same,normalized growth,"locus YJL134W, strain LCB3, active compounds read low",0.983
same,normalized growth,"locus YJL154C, strain vps35, active compounds read low",0.993
same,normalized growth,"locus YJL164C, strain tpk1, active compounds read low",0.938
same,normalized growth,"locus YJL166W, strain qcr8, active compounds read low",0.963
same,normalized growth,"locus YJL168C, strain set2, active compounds read low",0.978
same,normalized growth,"locus YJL187C, strain SWE1 (second series), active compounds read low",0.985
same,normalized growth,"locus YJL187C, strain SWE1, active compounds read low",0.989
same,normalized growth,"locus YJR043C, strain POL32, active compounds read low",0.99
same,normalized growth,"locus YJR066W, strain TOR1, active compounds read low",0.852
